PubChem BioAssay (Tox21)
Inconclusive results are not listed. Entries that show only a call come without a potency. Activity calls are given as the source filed them. Calls come from the whole dose curve; as a rule, active = well fitted cell-killing curve with a large enough effect in the repeat runs; inconclusive = weak or mixed curves, or effect the other way; inactive = flat fitted curve, though single readings scatter.

test: qHTS assay to identify small molecule agonists of the sonic hedgehog signaling (Shh) pathway - cell viability counter screen (AID 1259366); details: NIH/3T3 Gli1-Luc viability, CellTiter-Fluor, 24 h; series mostly up to 92.4 µM; note: nearly all actives have a fitted effect of over 50% in size
Text: National Center for Advancing Translational Sciences [NCATS]
NIH Chemical Genomics Center [NCGC]
U.S. Environmental Protection Agency [EPA]
National Institutes of Environmental Health Sciences [NIEHS]
National Toxicology Program [NTP]
U.S. Food and Drug Administration [FDA]
The sonic hedgehog (Shh) pathway is essential for normal embryonic development. Dysregulation of the Shh pathway can cause severe developmental defects in organs. Therefore chemicals that interfere with the pathway are potential developmental toxicants. A cell line designated 3T3Gli1-Luc (DMB/OARSA/CFSAN/FDA, Laurel, MD), a NIH/3T3 derived clone containing stably integrated Gli1-Luc reporter is used to detect chemical interference of the Shh pathway, by changes in the expression of the firefly Luc gene under the control of the Gli1 transcriptional response element. This cell line was used to screen Tox21 libraries for identifying and prioritizing the potential developmental toxicants that interfere Shh pathway. The cytotoxicity of the compounds was tested in parallel by measuring the cell viability using CellTiter-Fluor assay system (Promega, Madison, WI) in the same wells.
Tox21 Assay Protocol Summary:
3T3 Gli1-Luc cells were dispensed at 2,000 per well in 5uL of culture medium into white solid bottom 1536-well plates (Greiner Bio-One, Monroe, NC) using a Multidrop Combi (Thermo Scientific, Waltham, MA) dispenser. The assay plates were incubated at 37 C and 5% CO2 for 4hr, and then 23nL of compounds dissolved in DMSO and positive control were transferred using a Pintool station (Wako, San Diego, CA). The assay plates were incubated at 37C and 5% CO2 for 24hr. For viability read, after 23hr of compound treatment, 1uL of CellTiter-Fluor reagent (Promega Corporation, Madison, WI) was added to each well of the assay plates using Flying Reagent Dispenser (FRD, Aurora Discovery, San Diego, CA) and incubated the assay plates at 37C for 1hr. The fluorescence signal was quantified using a ViewLux plate reader (Perkin Elmer, Shelton, CT).

| Structure (SMILES) | Potency |
| --- | --- |
| CC(C)CCOC(=O)CC(C)C | inactive |
| Nc1ccn(C2CO[C@H](CO)O2)c(=O)n1 (stereo not given in full) | inactive |
| COc1ccc(COC=O)cc1 | inactive |
| C=CCSCC1Nc2cc(Cl)c(S(N)(=O)=O)cc2S(=O)(=O)N1 (stereo not given) | inactive |
| CN(C)CCOC(c1ccc(Cl)cc1)c1ccccn1 (stereo not given) | inactive |
| CC(C)(O)Cc1ccccc1 | inactive |
| CCCCCCCCCCCl | inactive |
| CO[Si](OC)(OC)OC | inactive |
| CNC(=O)c1c(I)c(NC(=O)CCCCC(=O)Nc2c(I)c(C(=O)O)c(I)c(C(=O)NC)c2I)c(I)c(C(=O)O)c1I | inactive |
| OCC(O)[C@@H](O)[C@H](O)[C@H](O)CO[C@H]1O[C@H](CO)[C@@H](O)[C@H](O)[C@H]1O (stereo not given in full) | inactive |
| Cc1ncc(CSSCc2cnc(C)c(O)c2CO)c(CO)c1O | inactive |
| C=C(C)[C@@H]1CCC2=CC(=O)C[C@@H](C)[C@]2(C)C1 | inactive |
| CCCCCC[C@@H](CCC)C(=O)O | inactive |
| CSc1nc(NC2CC2)nc(NC(C)(C)C)n1 | inactive |
| COC(=O)CCCCCCCCC(=O)OC | inactive |
| NC(=O)c1c(Cl)cccc1Cl | inactive |
| C#CC(O)C(CC)CCCC (stereo not given) | inactive |
| CC(=O)OC(C)(C)C | inactive |
| COc1ccc(N=[N+]([O-])c2ccc(OC)cc2)cc1 | inactive |
| CSc1ccc(C=O)cc1 | inactive |

| Structure (SMILES) | Potency |
| --- | --- |
| COc1cc(CCC(C)=O)ccc1O | inactive |
| CCC(C)(C)C1CCC(OC)CC1 (stereo not given) | inactive |
| Cn1cnc2c(=O)[nH]c(N)nc21 | inactive |
| CC(C)(O)c1ccccc1 | inactive |
| C=C(C)C(=O)OCCC(C)OC(=O)C(=C)C (stereo not given) | inactive |
| O=C(CCOCCOCCOCCOCCC(=O)Nc1c(I)cc(I)c(C(=O)O)c1I)Nc1c(I)cc(I)c(C(=O)O)c1I | inactive |
| CCCCCCCCC=O | inactive |
| O=c1[nH]c(=O)n([C@H]2O[C@H](CO)[C@@H](O)[C@@H]2O)cc1/C=C\Br | inactive |
| CCCCc1ccc(N)cc1 | inactive |
| NC(=O)Nc1nc2ccccc2[nH]1 | inactive |
| c1ccc2cnncc2c1 | inactive |
| CC(=O)N[C@@H](CCC(N)=O)C(=O)O | inactive |
| Cc1nccn1CC1CCc2c(c3ccccc3n2C)C1=O (stereo not given) | inactive |
| CCN1CCN(c2cc3c(cc2F)c(=O)c(C(=O)O)cn3C2CC2)CC1 | inactive |
| CC(C)(C)N(CCO)CCO | inactive |
| CC(C)c1cccc(O)c1 | inactive |
| CC1=CC(C)C(C=O)C(C)C1 (stereo not given) | inactive |
| CC(C)c1cccc(C(C)C)c1N | inactive |
| [O-][N+](=Nc1ccccc1)c1ccccc1 | inactive |
| O=S(=O)(O)c1ccccc1O | inactive |
